# PubChem BioAssay (Tox21)
# Inconclusive results are not listed. Values without a mark were called inactive. Calls of active or inactive are those of the source. Unless noted, the call rests on the fitted dose curve.
# Tested on: not listed separately
# Test: p53 small molecule agonists, cell-based qHTS assay (AID 1963582; active means well fitted activation curve with a large enough effect in the signal ratio in the repeat runs, not every such curve was filed as active; the % refers to the signal ratio)
# Settings: HCT-116 p53RE-bla reporter, beta-lactamase FRET ratio, 16 h; series mostly up to 66 µM; activation: at the top concentration
# In short: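 Fluorescence intensity read-out of a beta-lactamase reporter under a p53 response element. Cells were exposed to DMSO-dissolved compounds for 16 h at 37 C, then developed with FRET substrate for 2 h at RT.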
# On the % scale 0 is the no-effect control and ±100 the full control effect.
SMILES,activation,Potency
CC(C[N+](C)(C)C)OC(N)=O (centres undefined),-1.26% [at 30.3 µM],–
O=S(=O)(O)c1ccccc1O,-2.21%,–
Cc1cccc(N(C)C)c1,-0.269%,–
OCC1CCC(CO)CC1 (centres undefined),0.251%,–
C=CCOC(=O)CCCCCC,0.579%,–
CCN(CC)S(=O)(=O)c1ccc(C(=O)O)cc1,-2.65% [at 30.3 µM],–
NNS(=O)(=O)c1ccc(Oc2ccc(S(=O)(=O)NN)cc2)cc1,-0.564%,–
O=Cc1ccc(C(=O)O)cc1,-0.83%,–
COCCOCCOCCOCCOC,1.66%,–
C=C(C)[C@H]1CC=C(C)CC1,-4.03%,–
CC(C)C1CCC(O)CC1 (centres undefined),1.16%,–
C=CC(C)(CCC=C(C)C)OC(=O)CC (centres undefined),-2.96%,–
[O-][n+]1ccc(Cl)cc1,-0.383%,–
CC(C)CCO,-2.24%,–
O=C(O)CCS,2.14%,–
Cc1cc(C)c(N=Nc2c(O)c(S(=O)(=O)O)cc3cc(S(=O)(=O)O)ccc23)cc1C,0.0696% [at 5.99 µM],–
Cc1ccc(Nc2ccc(O)c3c2C(=O)c2ccccc2C3=O)cc1,0.219%,–
C1=COCCC1,8.03%,–
NCCNCCN,–,inactive
CC(=O)N1C[C@H](O)C[C@H]1C(=O)O,-0.743% [at 30.3 µM],–

# Molecular target: 5-hydroxytryptamine receptor 2A (Homo sapiens) (UniProt P28223)
# Sequence (P28223 whole entry, looked up): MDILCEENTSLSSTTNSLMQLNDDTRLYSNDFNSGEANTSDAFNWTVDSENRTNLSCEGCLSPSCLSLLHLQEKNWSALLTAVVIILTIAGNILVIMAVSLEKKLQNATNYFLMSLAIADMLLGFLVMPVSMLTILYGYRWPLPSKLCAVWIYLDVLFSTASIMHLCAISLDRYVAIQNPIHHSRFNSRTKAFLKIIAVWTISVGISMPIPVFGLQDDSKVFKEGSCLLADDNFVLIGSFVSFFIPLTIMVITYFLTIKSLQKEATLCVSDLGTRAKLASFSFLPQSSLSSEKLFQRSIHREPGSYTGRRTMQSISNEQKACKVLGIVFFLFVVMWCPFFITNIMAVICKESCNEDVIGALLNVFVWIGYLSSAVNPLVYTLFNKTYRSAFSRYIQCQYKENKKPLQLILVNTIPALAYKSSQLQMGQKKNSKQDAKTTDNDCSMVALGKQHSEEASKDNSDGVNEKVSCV
# Test: 5-hydroxytryptamine receptor 2A (HTR2A) small molecule antagonists, cell-based qHTS assay (AID 1963586); further: nearly all actives have a fitted effect of over 45% in size; further: potency means the concentration at half of the fitted maximal effect
# Settings: HTR2A-CHO cells, DOI-induced calcium flux, fluorescence; series mostly up to 61.5 µM; activity, negative = inhibition: at the top concentration
# In short: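 CHO cells stably expressing human HTR2A were plated for 18 h at 37 C, then loaded with calcium dye for 1 h. Compounds were preincubated 5 min at room temperature before DOI (4 nM solution) was added. Kinetic fluorescence was read for 3 min.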
SMILES,"activity, negative = inhibition",Potency
Nc1nc(=O)n([C@@H]2O[C@H](CO)[C@@H](O)[C@@H]2F)cc1I,20.4% [at 28.5 µM],–
Cc1cc(C)cc(O)c1,–,inactive
COc1cc(C(=O)N2CCOCC2)cc(OC)c1OC,15.9% [at 28.5 µM],–
CCCO,-0.608%,–
CC12CCC(C1)C(C)(C)C2O (centres undefined),6.42%,–
[O]=[Zr],2%,–
C1CCC(SSC2CCCCC2)CC1,0.829%,–
CCCC[C@H]1CN(CC2CCOCC2)C(=O)OC12CCN(C1(C)CCN(C(=O)c3c(C)ncnc3C)CC1)CC2,5.93%,–
Cc1ccccc1S(=O)(=O)O,2.17%,–
NC(=O)c1ccc(N)cc1,-5.9%,–
FC(F)(F)C(Cl)Br (centres undefined),6.76%,–
CCCCCCCCSCCO,-11%,–
Cc1ccccc1C(N)=O,-3.68%,–
CC12CC3CC(C)(C1)CC(N)(C3)C2,6.04% [at 28.5 µM],–
O[C@@H]([C@H](O)[C@H](O)CBr)[C@H](O)CBr,27.9%,–
CCOc1ccc(N)c([N+](=O)[O-])c1,-0.518%,–
CC(=O)NCc1c(I)c(NC(C)=O)c(I)c(C(=O)O)c1I,29.2% [at 28.5 µM],–
Nc1cc([N+](=O)[O-])ccc1Cl,6.84%,–
Cc1c(C(=O)c2c[nH]n(C)c2=O)ccc(S(C)(=O)=O)c1C1=NOCC1,-4.39% [at 28.5 µM],–
CC(C[N+](C)(C)C)OC(N)=O (centres undefined),53.9% [at 28.5 µM],–

SMILES,"activity, negative = inhibition",Potency
O=S(=O)(O)c1ccccc1O,13.7%,–
Cc1cccc(N(C)C)c1,-10.3%,–
OCC1CCC(CO)CC1 (centres undefined),-4.95%,–
C=CCOC(=O)CCCCCC,6.59%,–
CCN(CC)S(=O)(=O)c1ccc(C(=O)O)cc1,42.6% [at 28.5 µM],–
NNS(=O)(=O)c1ccc(Oc2ccc(S(=O)(=O)NN)cc2)cc1,0.118%,–
O=Cc1ccc(C(=O)O)cc1,1.17%,–
COCCOCCOCCOCCOC,-19.1%,–
C=C(C)[C@H]1CC=C(C)CC1,-0.741%,–
CC(C)C1CCC(O)CC1 (centres undefined),7.57%,–
C=CC(C)(CCC=C(C)C)OC(=O)CC (centres undefined),8.33%,–
[O-][n+]1ccc(Cl)cc1,-85.9%,–
CC(C)CCO,0.785%,–
O=C(O)CCS,–,3.41 µM (active)
Cc1cc(C)c(N=Nc2c(O)c(S(=O)(=O)O)cc3cc(S(=O)(=O)O)ccc23)cc1C,-22.1% [at 5.62 µM],–
Cc1ccc(Nc2ccc(O)c3c2C(=O)c2ccccc2C3=O)cc1,-3.34%,–
C1=COCCC1,1.3%,–
NCCNCCN,–,inactive
CC(=O)N1C[C@H](O)C[C@H]1C(=O)O,-29.5% [at 28.5 µM],–
